Experiment [1] is described as follows: qHTS assay to identify small molecule agonists of the RXR signaling pathway - cell viability counter screen (AID 1159529). Further: series mostly up to about 77 µM; nearly all actives have a fitted effect of over 50% in size. An outline of the steps: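 CellTiter-Glo luminescence gave viability in the wells also read for beta-lactamase. Cells (RXR-alpha-UAS-bla HEK 293T, 2% charcoal-stripped FBS medium) had 5 hr plating, then 16 hr compound exposure at 37 C; tetraoctyl ammonium bromide served as positive control.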
A general note: Quantitative high-throughput screening tests each substance at several concentrations.

The nature of experiment [2]: qHTS assay to identify small molecule antagonists of the retinoid acid receptor (RAR) signaling pathway - cell viability counter screen (AID 1159551). Further: nearly all actives have a fitted effect of over 35% in size. In short, it runs like this: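 Retinol-stimulated (1 uM final) C3RL4 cells, compound 6 h, 37 C; readout CellTiter-Glo luminescence (ATP) after 30 min RT incubation.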
Experiment [3] in a line: qHTS assay to identify small molecule antagonists of the retinoic acid receptor (RAR) signaling pathway (AID 1159552; further: nearly all actives have a fitted effect of over 50% in size). An outline of the steps:
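Luminescent RARE reporter read-out in C3RL4 cells: 6 hr co-treatment at 37 C of test compounds with retinol at 1 uM final. Cells plated overnight beforehand; luciferase reagent incubated 30 min at room temperature before reading.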

Experiment [4] is described as follows: qHTS assay to identify small molecule agonists of the retinoic acid receptor (RAR) signaling pathway (AID 1159553). Further: potency means the concentration at half of the fitted maximal effect. In short, it runs like this: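 Reporter readout comes from luciferase under RARE control in C3RL4 cells; compound exposure lasts 6 hr at 37 C in 5% CO2, and luminescence is recorded following a 30 min room-temperature incubation with reagent.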

Experiment [5] can be described thus: qHTS assay to identify small molecule antagonists of the estrogen related receptor (ERR) signaling pathway from Tox21 library - cell viability counter screen (AID 1224834). Further: nearly all actives have a fitted effect of over 30% in size. Further: potency means the concentration at half of the fitted maximal effect. In short, it runs like this:
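After 17.5 h of compound exposure at 37 C, ERR cells are incubated with CellTiter-Fluor for 30 min and fluorescence intensity serves as the viability measure.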

Experiment [6] has as its target Luciferin 4-monooxygenase (Photinus pyralis) (UniProt P08659). Put plainly: qHTS assay to identify small molecule inhibitors of firefly luciferase (AID 1224835). Further: nearly all actives have a fitted effect of over 25% in size. Further: potency means the concentration at half of the fitted maximal effect. On activity change, negative = inhibition: series mostly up to about 120 µM. An outline of the steps:
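Inhibition of purified Photinus luciferase is measured by luminescence. Substrate levels (D-luciferin, ATP) sit at their KM values. Each compound is tested in a concentration series.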

Experiment [7] is described as follows: qHTS assay to identify small molecule agonists of the constitutive androstane receptor (CAR) signaling pathway - cell viability counter screen (AID 1224836). Further: series mostly up to about 92 µM; nearly all actives have a fitted effect of over 45% in size. In short, it runs like this: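 Cell viability multiplexed with the CAR agonist screen: CellTiter-Fluor fluorescence after 23 hr at 37 C. HepG2-CYP2B6-hCAR cells got compounds at 15 concentrations with PK11195 at 0.75 uM final.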

The nature of experiment [8]: qHTS assay to identify small molecule antagonists of the constitutive androstane receptor (CAR) signaling pathway - cell viability counter screen (AID 1224837). Further: series mostly up to about 92 µM; nearly all actives have a fitted effect of over 45% in size. An outline of the steps: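 Counter screen run in HepG2-CYP2B6-hCAR cells: 4 hr settle, compound titration (15 concentrations) with 50 nM CITCO, 23 hr at 37 C/5% CO2, CellTiter-Fluor fluorescence.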
The target in experiment [9] is Nuclear receptor subfamily 1 group I member 3 (Homo sapiens) (UniProt Q14994). Kind of experiment: qHTS assay to identify small molecule antagonists of the constitutive androstane receptor (CAR) signaling pathway (AID 1224838).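 Further: HepG2 cells stably expressing hCAR with CYP2B6 luciferase reporter stimulated by CITCO; nearly all actives have a fitted effect of over 40% in size.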 In short, it runs like this: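 Cell line: HepG2 double-stable for hCAR and CYP2B6-2.2kb reporter. Agonist: CITCO, 50 nM final. Compounds: 15 concentrations, 24 h, 37 C. Detection: ONE-Glo luminescence.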

Experiment [10] shares this target. Kind of experiment: qHTS assay to identify small molecule agonists of the constitutive androstane receptor (CAR) signaling pathway (AID 1224839). Further: nearly all actives have a fitted effect of over 15% in size. Further: potency means the concentration at half of the fitted maximal effect.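 On activation: HepG2 cells stably carrying human CAR and a CYP2B6 luciferase reporter; series mostly up to about 92 µM.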 An outline of the steps:
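Luminescent ONE-Glo read-out after 24 hr, 37 C exposure of double-stable HepG2-CYP2B6-hCAR reporter cells to a 15-point compound series, in the presence of 0.75 uM PK11195 (final).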

The nature of experiment [11]: qHTS assay to identify small molecule antagonists of the estrogen related receptor signaling pathway with the pleiotropic PPARgamma coactivator (PGC) from Tox21 10K library - cell viability counter screen (AID 1224840; active means well fitted cell-killing curve with a large enough effect in the repeat runs, not every such curve was filed as active; further: nearly all actives have a fitted effect of over 40% in size). An outline of the steps:
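Following seeding of 2,000 PGC/ERR cells/well and 6 hours' incubation, test compounds were delivered in DMSO. The plates then sat 17.5 hours at 37 C before a fluorogenic live-cell protease reagent (CellTiter-Fluor) was read after 30 min.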

Experiment [12] is described as follows: qHTS assay to identify small molecule antagonists of the estrogen related receptor signaling pathway with the pleiotropic PPARgamma coactivator (PGC) from Tox21 10K library (AID 1224841; call rule not given here; further: series mostly up to about 92 µM; actives are mostly falling curves and most rising ones were filed inactive; nearly all actives have a fitted effect of over 50% in size). An outline of the steps:
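qHTS antagonist format: PGC/ERR cells, 2k/well, compound in DMSO by pin transfer after 6 h attachment, 18 h treatment at 37 C, One-Glo luminescence read at 30 min.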

Experiment [13] can be described thus: qHTS assay to identify small molecule agonists of the estrogen related receptor signaling pathway with the pleiotropic PPARgamma coactivator (PGC) from Tox21 10K library (AID 1224842). Further: nearly all actives have a fitted effect of over 15% in size. An outline of the steps:
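Luminescence from One-Glo (30 min, room temperature) measured after PGC/ERR cells had 18 h at 37 C with pinned compound (23 nL in DMSO). Cells had been seeded at 2,000 per well and pre-incubated 6 h.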

Experiment [14] deals with Thyrotropin receptor (Homo sapiens) (UniProt P16473). Put plainly: qHTS assay to identify small molecule agonists of the thyroid stimulating hormone receptor (TSHR) signaling pathway (AID 1224843; calls by dose curve; further: nearly all actives have a fitted effect of over 45% in size). In short, it runs like this: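 HEK293 cells stably bearing the thyrotropin receptor were plated at 800 cells/well and challenged with compound (30 min, RT). Accumulated cAMP was quantified via cAMP-d2 competing for cryptate-tagged antibody.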

A short description of experiment [15]: qHTS assay to identify small molecule antagonists of the estrogen related receptor (ERR) signaling pathway - cell viability counter screen (AID 1224818). Further: series mostly up to about 46 µM. An outline of the steps: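 After a 6 h pre-incubation, ERR cells were dosed by pin tool with compounds, positive/negative controls or DMSO alone. Following 17.5 h at 37 C and 30 min with CellTiter-Fluor, fluorescence was recorded.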

Experiment [16] in a line: qHTS assay to identify small molecule agonists of the estrogen related receptor (ERR) signaling pathway (AID 1224820). An outline of the steps: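 Quantitative HTS of the LOPAC library used NTP ERR reporter cells treated 18 h at 37 C. Signal is luminescence after One-Glo addition and a 30 min room-temperature incubation.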
The nature of experiment [17]: qHTS assay to identify small molecule agonists of the estrogen related receptor signaling pathway with the pleiotropic PPARgamma coactivator (PGC) (AID 1224823). An outline of the steps: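 Cell-based luciferase assay in the NTP-supplied PGC/ERR line, 2,000 cells/well; 18 h compound exposure at 37 C, luminescence after One-Glo.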

Results filed as inconclusive are left out. Values without a mark were called inactive. Calls of active or inactive are those of the source. Unless noted, the call rests on the fitted dose curve; in most records, active means well fitted curve in the direction sought with a large enough effect in the repeat runs; inconclusive means weak or mixed curves; inactive means no such curve, though single readings can be large; an effect the other way counts as inactive or inconclusive.
On the % scale 0 is the no-effect control and ±100 the full control effect.

Chain of Thyrotropin receptor (Homo sapiens) (P16473 whole entry, looked up): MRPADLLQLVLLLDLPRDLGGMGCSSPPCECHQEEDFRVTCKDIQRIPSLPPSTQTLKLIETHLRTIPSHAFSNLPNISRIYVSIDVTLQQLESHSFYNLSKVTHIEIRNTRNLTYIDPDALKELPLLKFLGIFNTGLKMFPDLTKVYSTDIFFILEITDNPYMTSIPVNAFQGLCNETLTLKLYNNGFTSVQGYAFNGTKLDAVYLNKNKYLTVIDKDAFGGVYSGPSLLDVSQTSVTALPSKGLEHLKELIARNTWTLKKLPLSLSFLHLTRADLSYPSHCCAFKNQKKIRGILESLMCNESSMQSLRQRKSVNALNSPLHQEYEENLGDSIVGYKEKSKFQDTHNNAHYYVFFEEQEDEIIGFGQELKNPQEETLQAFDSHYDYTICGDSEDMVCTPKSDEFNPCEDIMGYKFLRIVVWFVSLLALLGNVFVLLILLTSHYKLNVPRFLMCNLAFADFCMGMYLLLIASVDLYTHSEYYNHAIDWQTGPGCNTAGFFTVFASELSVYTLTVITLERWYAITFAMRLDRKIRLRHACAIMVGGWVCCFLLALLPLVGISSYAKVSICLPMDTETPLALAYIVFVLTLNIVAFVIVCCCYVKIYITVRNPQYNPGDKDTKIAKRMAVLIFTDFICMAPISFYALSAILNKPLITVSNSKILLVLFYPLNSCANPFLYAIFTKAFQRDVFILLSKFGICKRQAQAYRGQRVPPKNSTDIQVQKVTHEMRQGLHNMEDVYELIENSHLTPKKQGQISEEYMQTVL
Chain of Nuclear receptor subfamily 1 group I member 3 (Homo sapiens) (Q14994 whole entry, looked up): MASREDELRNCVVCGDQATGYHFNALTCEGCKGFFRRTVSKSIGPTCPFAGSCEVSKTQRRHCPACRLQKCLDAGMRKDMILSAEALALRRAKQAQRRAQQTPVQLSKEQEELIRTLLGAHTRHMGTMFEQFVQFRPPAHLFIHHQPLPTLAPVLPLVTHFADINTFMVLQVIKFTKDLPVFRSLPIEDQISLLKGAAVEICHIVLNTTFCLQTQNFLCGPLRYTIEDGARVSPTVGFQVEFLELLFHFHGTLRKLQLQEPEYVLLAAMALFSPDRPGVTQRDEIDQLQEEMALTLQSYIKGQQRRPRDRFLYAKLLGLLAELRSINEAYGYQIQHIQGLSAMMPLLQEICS
Chain of Luciferin 4-monooxygenase (Photinus pyralis) (P08659 whole entry, looked up): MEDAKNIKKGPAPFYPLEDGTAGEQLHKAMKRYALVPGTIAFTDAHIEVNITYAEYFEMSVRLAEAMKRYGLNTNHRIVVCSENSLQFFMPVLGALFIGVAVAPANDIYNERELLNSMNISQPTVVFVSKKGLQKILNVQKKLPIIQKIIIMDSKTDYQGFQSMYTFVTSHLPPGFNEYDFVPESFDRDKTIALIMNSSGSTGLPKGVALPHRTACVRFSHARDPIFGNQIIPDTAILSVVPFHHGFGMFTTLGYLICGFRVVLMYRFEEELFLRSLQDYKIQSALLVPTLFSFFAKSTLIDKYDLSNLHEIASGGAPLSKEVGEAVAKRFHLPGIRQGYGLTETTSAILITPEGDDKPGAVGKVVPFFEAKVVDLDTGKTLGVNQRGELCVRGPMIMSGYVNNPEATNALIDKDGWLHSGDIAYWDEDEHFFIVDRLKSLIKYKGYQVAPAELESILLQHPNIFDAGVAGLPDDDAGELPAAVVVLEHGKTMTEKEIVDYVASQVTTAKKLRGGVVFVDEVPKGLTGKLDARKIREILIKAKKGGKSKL

`O=C(NS(=O)(=O)/C=C/c1cccs1)c1ccc(F)cc1Br`: the Potency entry in experiment [1], in experiment [2], in experiment [3], in experiment [4], in experiment [5] and in [6] was “inactive” in each case. For the same compound, the Potency result in experiment [7], in [8], in [9], in experiment [10] and in [11] was “inactive” each time.

For `Cc1ccc(C(=O)C(C)CN2CCCCC2)cc1` (stereo not drawn), the Potency entry in [1], in [2], in [3], in experiment [4], in experiment [5] and in experiment [6] was “inactive” throughout. For the same compound, the Potency result in experiment [7], in experiment [8], in experiment [9], in experiment [10], in experiment [11] and in [12] was “inactive” each time. Moreover, the Potency result in [13] and in [14] was “inactive” throughout.

In the case of `CC1CCc2cc(F)cc3c(=O)c(C(=O)O)cn1c23` (stereo not drawn), the Potency result in experiment [1], in experiment [2], in experiment [3], in experiment [4], in experiment [5] and in experiment [6] was “inactive” each time. Moreover, the Potency entry in experiment [7], in [8], in [9], in experiment [11] and in [14] was “inactive” throughout.

On to `CCOc1cc(OCC)c(C(=O)CCC(=O)O)cc1OCC`, for which the Potency result in experiment [1], in [2], in experiment [3], in experiment [4], in experiment [5] and in experiment [6] was “inactive” throughout. In addition, the Potency entry in experiment [7], in experiment [8], in experiment [9], in experiment [10] and in experiment [11] was “inactive” throughout.

Consider `O=C(C(=O)c1ccc(Br)cc1)c1ccc(Br)cc1`, for which the activity change, negative = cytotoxicity was 5.23% [at 15.8 µM] in experiment [1], 1.34% [at 19 µM] in experiment [2] and -2.27% [at 19 µM] in experiment [8]. In addition, the activity, negative = inhibition in [3] was 45.5% [at 19 µM]; in experiment [9], 0.195% [at 19 µM]. The Potency entry in experiment [4] is “inactive”. Besides, the figures for the viability change, negative = cytotoxic in experiment [5], in experiment [7] and in experiment [11] were -1.64% [at 19 µM], 3.05% [at 19 µM] and 3.02% [at 19 µM], respectively. Further, in experiment [6], the activity change, negative = inhibition was 1.95% [at 23.6 µM]. The activation is 2.8% [at 19 µM] in experiment [10] and 2.38% [at 19 µM] in experiment [13].

Turning to `CCN(CC)C(C)CN1c2ccccc2Sc2ccccc21` (stereo not drawn), the Potency entry in experiment [1], in [2], in experiment [3], in experiment [4], in [5] and in [6] was “inactive” in each case. In addition, the Potency entry in [7], in experiment [8], in [10], in experiment [11] and in experiment [14] was “inactive” each time. In addition, the outcome in experiment [15] was inactive.

On to `C=C(C)C(=O)OCCN(C)C`, for which the Potency entry in experiment [1], in experiment [2], in [3], in experiment [4], in [5] and in experiment [6] was “inactive” throughout. Also, the Potency result in [7], in experiment [8], in experiment [9], in experiment [10] and in experiment [11] was “inactive” in each case.

In the case of `Oc1ccc(O)c2c(O)cccc12`, the Potency result in experiment [1], in experiment [2], in experiment [3], in [4], in [5] and in experiment [6] was “inactive” each time. Besides, the Potency result in experiment [7], in experiment [8], in experiment [9], in experiment [11], in experiment [12] and in [13] was “inactive” in each case. Besides, the Potency result in experiment [14] was “inactive”.

Regarding `CC(C(=O)O)c1ccc(C(=O)c2ccccc2)s1` (stereo not drawn), the Potency entry in experiment [1], in experiment [2], in experiment [3], in experiment [5], in experiment [7] and in experiment [8] was “inactive” each time. Moreover, the Potency entry in experiment [9] and in [11] was “inactive” throughout. The Potency in experiment [4] is 8.41 µM (active); in experiment [6], 15.5 µM (active); in experiment [10], 16.8 µM (active).

With `C=Cc1c(C)c2cc3[nH]c(cc4nc(cc5nc(cc1[nH]2)C(C)=C5CCC(=O)O)C(CCC(=O)O)=C4C)c(C)c3C=C`, the Potency result in [1], in experiment [2], in experiment [3], in [4], in experiment [6] and in experiment [9] was “inactive” throughout. Besides, the Potency entry in experiment [11], in experiment [12] and in [13] was “inactive” throughout. For the same compound, the compound was called inactive in [16] and in experiment [17]. Further, the Potency in [5] was 23.7 µM (active).

Values taken from PubChem BioAssay (Tox21).
